# Measurements reported in PubChem BioAssay (NCI).
# Compounds without any hit were thinned out: in the full panel of roughly 79,000, 15% have a hit. Unmarked numbers belong to inactive results. The source made the active and inactive calls. No stated cut-off is given here; in the data, active means growth inhibition above about 70%; inactive means the rest.
# How the values were obtained:
# [1] = NCI Yeast Anticancer Drug Screen. Data for the rad50 strain (AID 155);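 further: 0% = growth of vehicle-only cultures of the same strain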; details: S. cerevisiae rad50 strain growth inhibition; at 50.0 µM; hits give high values
# Outline: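 Vehicle-treated cultures provide the reference for the growth inhibition reported for compound-exposed, repair-deficient yeast.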
# [2] = NCI Yeast Anticancer Drug Screen. Data for the mec2-1 strain (AID 157); details: S. cerevisiae mec2-1 strain, at 50.0 µM, hits give high values
# Outline: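 Using mec2-1 yeast: add compound, measure growth, express inhibition versus vehicle-treated cultures.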
# [3] = NCI Yeast Anticancer Drug Screen. Data for the sgs1 mgt1 strain (AID 161);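 further: 0% = growth of cultures given vehicle only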; details: S. cerevisiae sgs1 mgt1 strain, at 50.0 µM, hits give high values
# Outline: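 Compounds are added to genetically altered yeast, and growth is compared with cultures given vehicle alone to give percent inhibition.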
# [4] = NCI Yeast Anticancer Drug Screen. Data for the cln2 rad14 strain (AID 165);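 further: 0% = growth equal to vehicle treated cultures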; details: S. cerevisiae cln2 rad14 strain, at 50.0 µM, hits give high values
# Outline: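 Yeast strain cln2 rad14, bearing defects in cell cycle control and DNA repair, serves as the test system; values reflect growth inhibition compared with vehicle.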
# [5] = NCI Yeast Anticancer Drug Screen. Data for the bub3 strain (AID 167); details: S. cerevisiae bub3 mutant strain, at 50.0 µM, hits give high values
# Outline: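 Mutant yeast screening strain plus compound; vehicle-treated cultures serve as the 0% inhibition reference.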
# [6] = NCI Yeast Anticancer Drug Screen. Data for the mlh1 rad18 strain (AID 175); details: S. cerevisiae mlh1 rad18 strain growth inhibition; at 50.0 µM; hits give high values
# Outline: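 Steps: expose repair-defective yeast to compound; measure growth; express inhibition against vehicle-treated controls.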
SMILES,growth inhibition [1],growth inhibition [2],growth inhibition [3],growth inhibition [4],growth inhibition [5],growth inhibition [6]
CC(C)CC/C(=N\NC(N)=O)C1CCOCC1,-3.1%,14.2%,9.25%,-7.2%,-0.05%,-3.85%
CC1=C(C(=O)NCc2ccccc2)C(c2ccco2)C(C(=O)NCc2ccccc2)=C(C)N1,-34.5%,-20.4%,-37.5%,-13.3%,-9.9%,-21.8%
COc1ccc(OC)c(CCCCC(N)=O)c1,-19.8%,-8.2%,7.3%,1.4%,0.5%,-9.55%
C=CCN(CC=C)CCNc1cc(C)nc(/N=C(\N)Nc2ccc(Cl)c(Cl)c2)n1,94.7% (active),94.2% (active),96.8% (active),87% (active),94.7% (active),97.9% (active)
C[n+]1cccc(/C=C/C(=O)Nc2ccccc2)c1,5.8%,7%,-24.1%,5.95%,12.1%,19.4%
CC(=O)N(CN1C(=O)CCC1C(=O)O)c1ccccc1Cl (stereo unspecified),10.3%,14.4%,-13.6%,-4.35%,-3.85%,-40.5%
O=C(c1ccccc1)N1CCOCC1,9.75%,-2.5%,-3.25%,12.3%,-0.75%,13.2%
CCC[n+]1ccc(CCS(=O)(=O)c2ccc(N)cc2)cc1,6.15%,-6.55%,1.9%,-6%,21.4%,-16.7%
CS(=O)(=O)C1CCCCC1SC#N (stereo unspecified),-5.1%,-16.7%,-14.5%,-19%,4.1%,3.45%
CC(=O)Nc1ccc2cc(-c3ccc(Cl)cc3)c3nnnn3c2n1,14.3%,4.85%,25.8%,-53.1%,0.9%,17.8%
COc1cc(C=Nc2ccc(C)c(Cl)c2)ccc1OC(=O)c1ccccc1,-22.2%,-9.05%,-8.3%,-12.8%,3.5%,-0.3%
COC1=C(c2ccccc2)P(=O)(Cc2ccccc2)C(C)C1 (stereo unspecified),-6.95%,12.2%,24.6%,-9.1%,48.3%,1.9%
CS(C)=O.[Cl-].[Cl-].[NH-]CC(O)C[N-]CC(O)CN.[Pt+4] (stereo unspecified),-9.2%,-19.7%,-20.4%,-9.65%,-3.5%,9.55%
NC(=O)SCC(=O)Nc1ccc2ncccc2c1,-18.9%,4.7%,-22.8%,-27.2%,-8.15%,2.8%
COC(=O)C1C(=O)C=C(O)C2CCCCC21 (stereo unspecified),2.05%,-2.85%,-0.35%,-63%,-30.9%,2.5%
CC1COCOC1c1ccc2c(c1)OCO2 (stereo unspecified),17.6%,4%,6%,9.45%,-9.45%,-15.8%
O=S(=O)(OCCCC1CC2C=CC1C2)c1ccc(Br)cc1 (stereo unspecified),-1.7%,-12.2%,-17.6%,-7.05%,1.85%,2.45%
Nn1c(Cc2ccccc2)n[nH]c1=O,10.2%,-13.3%,12.2%,6.55%,-9.4%,-14.2%
C(=C\c1ccc(/C=C/c2ccccc2)nn1)/c1ccccc1,-5.8%,-3.1%,-1.65%,-21.4%,0.8%,-2.1%
COc1ccc2cc(C(C)C(=O)N3C(=O)OCC3(C)C)ccc2c1 (stereo unspecified),19.4%,-11.3%,30.4%,-13.7%,-8.75%,9.95%
COc1ccc(C(=O)C(c2ccc(OCc3ccccc3)cc2)c2ccc(OCc3ccccc3)cc2)cc1,5.4%,-35.8%,-6.35%,26.9%,-25.7%,-5.55%

SMILES,growth inhibition [1],growth inhibition [2],growth inhibition [3],growth inhibition [4],growth inhibition [5],growth inhibition [6]
Cc1cc(N=Nc2ccc(N=Nc3ccc(S(=O)(=O)O)cc3)cc2)cc(C(=O)O)c1O,12%,-9.4%,-2.85%,-8%,-19.7%,4.25%
CC(C)=NNC(=S)NC12CC3CC(CC(C3)C1)C2,29.4%,39.3%,25.1%,-8.7%,48.7%,35%
CCCCCCCCCC(=O)N/N=C/c1c[nH]c2ccccc12,0.95%,28.4%,20.7%,-8.75%,29.1%,21.9%
C/C(=N\N=Nc1ccc(N(C)C)cc1)c1ccccc1,1.6%,-3.3%,-5.25%,15.9%,29.2%,9.1%
CC(C)(C)OC(=O)N/N=C\c1ccnc2ccccc12,-8.1%,-8.75%,3.2%,-15.7%,-6.5%,-1.95%
CCN(CC)CCC(O)(c1cccc(Cl)c1)C1CCCCC1 (stereo unspecified),-1.4%,-6.25%,-3.1%,-68%,-7.95%,-7.25%
Cn1ncc2c(=O)[nH]c(N)nc21,6.65%,31.2%,-19.6%,1.2%,-3.15%,-5.85%
COC(=O)C1=C(O)C(C(=O)OC)[C@@]2(O)[C@@H](C(=O)OC)[C@H](C)C[C@@H]1[C@@H]2C(=O)OC (stereo partly specified),41.6%,15.4%,47%,-1.05%,23.1%,38.5%
CC1CN(Cc2ccccc2)CCC1N1CCCC1 (stereo unspecified),24.8%,11.8%,27.6%,29.4%,23.2%,21.4%
CCc1cc(CC)n2cnnc2n1,16.7%,-3.75%,-9%,-29.6%,7.2%,-8.5%
N=C1N(S(=O)(=O)c2ccccc2)[C@@H](Cc2ccccc2)[C@H](c2ccccc2)C1(c1ccccc1)c1ccccc1,-25.1%,-7.3%,6.05%,-29.6%,-3.5%,18.2%
CCCn1c(CC)nc([N+](=O)[O-])c1Sc1ncn[nH]1,-14.7%,-23.1%,-7.1%,9.1%,-5.6%,-11.5%
COc1cccc(C=O)c1[O-].COc1cccc(C=O)c1[O-].[Zn+2],52.4%,17.9%,56.7%,32.2%,11.8%,66%
O=C(O)c1ccc(C2C3C=CC(C3)C2[N+](=O)[O-])cc1 (stereo unspecified),6.15%,-18.8%,-20.2%,5.85%,-12.5%,-35.5%
Clc1ccc(N=Cc2ccccc2)cn1,-13.6%,22.1%,37%,-14.4%,6.55%,47.4%
COC1=C(OC)C(=O)C(C(=O)CCCCC(=O)O)=C(C)C1=O,4.8%,0.5%,8.5%,-35.4%,2.9%,13.9%
COC(=O)c1nc(N)nc(C(=O)OC)c1C(=O)c1ccc(Cl)cc1Cl,7.25%,-0.6%,-15.5%,3.6%,-8.3%,-3.25%
COc1ccc(C#N)c(-c2ccccc2)c1,-11.2%,-13.2%,17.5%,3.05%,-6.25%,-12.3%
C[C@H](CCC(=O)NCC(=O)O)[C@H]1CC[C@H]2[C@@H]3[C@H](O)C[C@@H]4C[C@H](O)CC[C@]4(C)[C@H]3CC[C@]12C,14.2%,-13.4%,0.15%,4.05%,-0.3%,6.5%
O=[N+]([O-])c1cc(Cl)cc2c1-c1c(Cl)cc(Cl)cc1C2,16.8%,28.3%,7.65%,20.8%,-6.25%,4.05%
